# Results from PubChem BioAssay (Tox21).
# A number with no mark means an inactive call. A call without a number means that no potency is given here. The source made the active and inactive calls. Unless noted, calls follow the shape of the dose curve; as a rule, active = well fitted curve in the direction sought with a large enough effect in the repeat runs; inconclusive = weak or mixed curves; inactive = no such curve, though single readings can be large; an effect the other way counts as inactive or inconclusive. Positions of bridges follow the written chain, without caps; N, C: chain ends. Non-standard residues stand in square brackets, D forms with d. Residues, ends and D or L forms follow the SMILES beside them. *: point of attachment. X2 = CC[C@H](C)CCCCC(=O)*; Dab = NCC[C@H](N)C(=O)O
# How the values were obtained:
# [1] = qHTS assay to identify small molecule antagonists of the thyroid receptor (TR) signaling pathway - cell viability counter screen (AID 743064); also: nearly all actives have a fitted effect of over 50% in size
# Procedure, shortened: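 CellTiter-Fluor readout, 30 min at 37 °C/5% CO2, following 23.5 h incubation of GH3.TRE-Luc cells with test compound and 1 nM T3 (final).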
# [2] = qHTS assay to identify small molecule antagonists of the thyroid receptor (TR) signaling pathway (AID 743065); also: nearly all actives have a fitted effect of over 55% in size
# Procedure, shortened: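 Antagonism measured as loss of luciferase signal in GH3 cells stably carrying a TRE-luciferase reporter, co-treated with compound and T3 (1 nM final) for 23.5 h at 37 C. Viability was read in the same well by CellTiter-Fluor.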
# [3] = test system: thyroid hormone receptor (rat, GH3 cells); assay: qHTS assay to identify small molecule agonists of the thyroid receptor (TR) signaling pathway (AID 743066; calls by dose curve)
# [4] = molecular target: Estrogen receptor (Homo sapiens) (UniProt P03372); assay: qHTS assay to identify small molecule antagonists of the estrogen receptor alpha (ER-alpha) signaling pathway (AID 743069; active = well fitted curve in the direction sought with a large enough effect in the signal ratio in the repeat runs, not every such curve was filed as active; inconclusive = weak or mixed curves, or effect the other way; inactive = no such curve, though single readings can be large or run the other way; the % refers to the signal ratio)
# Sequence of Estrogen receptor (Homo sapiens) (P03372 whole entry, looked up): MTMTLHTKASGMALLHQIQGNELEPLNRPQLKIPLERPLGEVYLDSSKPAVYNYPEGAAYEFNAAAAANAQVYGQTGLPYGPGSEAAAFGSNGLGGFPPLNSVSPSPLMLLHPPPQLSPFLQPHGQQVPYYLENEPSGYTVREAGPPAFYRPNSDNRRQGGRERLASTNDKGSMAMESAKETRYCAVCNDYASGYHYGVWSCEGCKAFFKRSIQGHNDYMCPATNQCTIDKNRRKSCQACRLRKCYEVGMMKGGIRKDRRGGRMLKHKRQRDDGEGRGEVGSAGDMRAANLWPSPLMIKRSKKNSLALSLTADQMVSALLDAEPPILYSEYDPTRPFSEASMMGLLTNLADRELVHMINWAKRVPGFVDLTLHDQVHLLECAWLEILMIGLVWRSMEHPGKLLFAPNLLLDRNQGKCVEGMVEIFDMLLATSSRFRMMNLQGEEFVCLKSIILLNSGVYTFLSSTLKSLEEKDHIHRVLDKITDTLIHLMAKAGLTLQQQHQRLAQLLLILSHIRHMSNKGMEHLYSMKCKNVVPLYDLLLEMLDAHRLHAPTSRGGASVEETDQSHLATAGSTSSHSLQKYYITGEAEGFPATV
# Procedure, shortened: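 Fluorescence intensity from a beta-lactamase FRET substrate served as the read-out. Cells: HEK293 with stably integrated ER-alpha-UAS-bla reporter. Agonist 17beta-estradiol was co-added with compounds; incubation 18 hr at 37C, substrate 2 hr at room temperature.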
# [5] = qHTS assay to identify small molecule antagonists of the estrogen receptor alpha (ER-alpha) signaling pathway - cell viability counter screen (AID 743074; calls by dose curve; also: nearly all actives have a fitted effect of over 45% in size)
# [6] = molecular target: Estrogen receptor (Homo sapiens) (UniProt P03372); assay: qHTS assay to identify small molecule agonists of the estrogen receptor alpha (ER-alpha) signaling pathway (AID 743075; calls by dose curve; also: potency is read from the fitted curve at half-maximal effect)
# [7] = molecular target: Estrogen receptor (Homo sapiens) (UniProt P03372); assay: qHTS assay to identify small molecule agonists of the estrogen receptor alpha (ER-alpha) signaling pathway using the BG1 cell line (AID 743079); settings: BG1Luc4E2 cells, ERE-luciferase agonist, 22 h; activation: at 70.3 µM (top of the series); also: nearly all actives have a fitted effect of over 20% in size; also: potency is read from the fitted curve at half-maximal effect
# [8] = qHTS assay to identify small molecule antagonists of the estrogen receptor alpha (ER-alpha) signaling pathway using the BG1 cell line - cell viability counter screen (AID 743081);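 also: compound given together with 17beta-estradiol as the ER stimulus; nearly all actives have a fitted effect of over 45% in size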
# Aromatase (Homo sapiens) = Aromatase (Homo sapiens) (UniProt P11511); assay: qHTS assay to identify aromatase inhibitors (AID 743083); also: nearly all actives have a fitted effect of over 55% in size
# Sequence of Aromatase (Homo sapiens) (P11511 whole entry, looked up): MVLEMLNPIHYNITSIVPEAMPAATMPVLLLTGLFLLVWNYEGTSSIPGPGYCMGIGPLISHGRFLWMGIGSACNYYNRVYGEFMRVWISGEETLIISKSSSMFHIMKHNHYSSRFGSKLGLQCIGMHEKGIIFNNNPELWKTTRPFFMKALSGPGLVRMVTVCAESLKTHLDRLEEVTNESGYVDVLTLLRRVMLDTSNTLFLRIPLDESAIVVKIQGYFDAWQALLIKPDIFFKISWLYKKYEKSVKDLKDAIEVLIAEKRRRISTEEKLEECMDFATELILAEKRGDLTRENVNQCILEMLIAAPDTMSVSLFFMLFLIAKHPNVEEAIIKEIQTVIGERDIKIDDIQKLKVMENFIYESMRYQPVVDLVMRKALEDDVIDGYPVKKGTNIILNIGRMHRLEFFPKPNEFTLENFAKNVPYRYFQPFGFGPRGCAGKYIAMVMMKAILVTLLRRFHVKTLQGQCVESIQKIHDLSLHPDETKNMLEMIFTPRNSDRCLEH
# [9] = qHTS assay to identify aromatase inhibitors - cell viability counter screen (AID 743084);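 also: cells stimulated with testosterone during compound exposure; nearly all actives have a fitted effect of over 55% in size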
# [10] = molecular target: Aryl hydrocarbon receptor (Homo sapiens) (UniProt P35869); assay: qHTS assay to identify small molecule that activate the aryl hydrocarbon receptor (AhR) signaling pathway (AID 743085);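 also: HG2L7.5c1 human HepG2 liver cells with stably integrated DRE-driven firefly reporter; nearly all actives have a fitted effect of over 15% in size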
# Sequence of Aryl hydrocarbon receptor (Homo sapiens) (P35869 whole entry, looked up): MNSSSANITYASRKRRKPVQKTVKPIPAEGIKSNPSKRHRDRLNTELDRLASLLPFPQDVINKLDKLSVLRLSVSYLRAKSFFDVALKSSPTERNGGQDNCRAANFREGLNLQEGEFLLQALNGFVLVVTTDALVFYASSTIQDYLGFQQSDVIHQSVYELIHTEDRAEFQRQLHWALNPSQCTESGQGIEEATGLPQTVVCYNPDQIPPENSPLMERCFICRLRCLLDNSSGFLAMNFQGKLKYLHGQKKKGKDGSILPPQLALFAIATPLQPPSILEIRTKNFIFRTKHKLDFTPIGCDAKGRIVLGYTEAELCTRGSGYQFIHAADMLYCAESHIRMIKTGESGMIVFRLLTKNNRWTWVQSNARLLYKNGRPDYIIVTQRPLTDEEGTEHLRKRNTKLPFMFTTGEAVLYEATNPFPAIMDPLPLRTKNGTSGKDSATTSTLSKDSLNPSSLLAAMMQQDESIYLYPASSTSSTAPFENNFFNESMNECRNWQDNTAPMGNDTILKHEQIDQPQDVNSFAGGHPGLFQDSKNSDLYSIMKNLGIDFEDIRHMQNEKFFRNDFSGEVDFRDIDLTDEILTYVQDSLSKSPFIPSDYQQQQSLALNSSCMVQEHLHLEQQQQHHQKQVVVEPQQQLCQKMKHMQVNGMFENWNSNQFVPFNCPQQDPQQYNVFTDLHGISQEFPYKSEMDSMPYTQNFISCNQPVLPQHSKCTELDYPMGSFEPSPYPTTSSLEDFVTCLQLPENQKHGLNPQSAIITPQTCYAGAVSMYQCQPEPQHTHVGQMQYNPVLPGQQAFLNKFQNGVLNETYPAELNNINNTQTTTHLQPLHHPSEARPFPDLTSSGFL
# Procedure, shortened: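 Stably transfected human liver carcinoma cells (HG2L7.5c1; 20 DRE-firefly luciferase) were incubated 5 h, dosed, and kept 24 h at 37C. Agonism was scored from increased luciferase luminescence.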
# [11] = qHTS assay to identify small molecule that activate the aryl hydrocarbon receptor (AhR) signaling pathway - cell viability counter screen (AID 743086);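 also: HepG2 liver cells carrying the AhR DRE luciferase reporter; nearly all actives have a fitted effect of over 45% in size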
# Procedure, shortened: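 Cytotoxicity counter screen: CellTiter-Fluor signal (30 min, 37 C) in 4000 HepG2 cells/well carrying the DRE-luciferase reporter, following 24 h compound exposure at 37 C.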
# [12] = molecular target: Peroxisome proliferator-activated receptor gamma (Homo sapiens) (UniProt P37231); assay: qHTS assay to identify small molecule agonists of the peroxisome proliferator-activated receptor gamma (PPARg) signaling pathway (AID 743094; active = well fitted activation curve with a large enough effect in the signal ratio in the repeat runs, not every such curve was filed as active; inconclusive = weak or mixed curves, or effect the other way; inactive = no such curve, though single readings can be large or run the other way; the % refers to the signal ratio)
# Sequence of Peroxisome proliferator-activated receptor gamma (Homo sapiens) (P37231 whole entry, looked up): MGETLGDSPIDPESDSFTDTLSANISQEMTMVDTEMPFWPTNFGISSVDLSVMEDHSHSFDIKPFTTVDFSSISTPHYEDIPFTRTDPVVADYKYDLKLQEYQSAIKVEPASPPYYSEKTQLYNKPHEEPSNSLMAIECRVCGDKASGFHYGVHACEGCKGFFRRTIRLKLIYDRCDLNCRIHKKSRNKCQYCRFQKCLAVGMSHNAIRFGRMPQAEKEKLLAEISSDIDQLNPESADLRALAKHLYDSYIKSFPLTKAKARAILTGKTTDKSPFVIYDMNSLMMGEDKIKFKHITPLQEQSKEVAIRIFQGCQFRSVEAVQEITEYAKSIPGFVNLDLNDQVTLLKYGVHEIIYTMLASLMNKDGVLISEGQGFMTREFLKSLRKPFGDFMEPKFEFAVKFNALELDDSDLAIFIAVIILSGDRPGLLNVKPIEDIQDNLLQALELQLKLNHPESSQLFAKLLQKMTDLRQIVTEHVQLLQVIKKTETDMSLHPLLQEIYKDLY
# Procedure, shortened: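 Cell-based bla reporter, HEK293H background, PPARg-driven UAS. Pre-incubation 5 h, 37C, 5% CO2. Compound 17 h, 37C. Substrate 1 h RT; fluorescence.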
# [13] = qHTS assay to identify small molecule phospholipidosis (PLD) inducers (AID 1259344; active = well fitted curve in the direction sought with a large enough effect; inconclusive = small, poorly fitted or top-dose-only effect, or another doubt; inactive = no such curve, though single readings can be large; an effect the other way counts as inactive or inconclusive)
# Procedure, shortened: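 Accumulated phospholipid, stained red by LipidTOX during 24 h compound treatment of HepG2 cells at 37 C, is quantified from images as pit number and intensity, normalised per cell using Hoechst-stained nuclei.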
# [14] = molecular target: Nuclear receptor subfamily 1 group I member 2 (Rattus norvegicus) (UniProt Q9R1A7); assay: Rat pregnane X receptor (rPXR) activation by small molecules, qHTS assay (AID 1346983); settings: rPXR luciferase reporter cells, One-Glo luminescence, 24 h; max activation: active compounds read high; also: nearly all actives have a fitted effect of over 20% in size
# Sequence of Nuclear receptor subfamily 1 group I member 2 (Rattus norvegicus) (Q9R1A7 whole entry, looked up): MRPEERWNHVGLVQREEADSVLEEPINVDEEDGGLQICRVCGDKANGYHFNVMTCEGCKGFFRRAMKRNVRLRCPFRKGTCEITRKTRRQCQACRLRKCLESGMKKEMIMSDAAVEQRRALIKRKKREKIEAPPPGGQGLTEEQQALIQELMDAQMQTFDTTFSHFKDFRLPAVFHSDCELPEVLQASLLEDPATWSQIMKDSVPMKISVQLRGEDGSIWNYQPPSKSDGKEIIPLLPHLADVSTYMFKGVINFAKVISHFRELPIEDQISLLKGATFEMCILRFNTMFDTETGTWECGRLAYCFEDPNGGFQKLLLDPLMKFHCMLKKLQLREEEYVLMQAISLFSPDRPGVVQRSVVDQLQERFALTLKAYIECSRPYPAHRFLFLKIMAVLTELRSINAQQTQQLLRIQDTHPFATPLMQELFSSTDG
# Procedure, shortened: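 Luminescent readout (One-Glo luciferase, 30 min room temperature) followed 24 hr compound treatment at 37 C of rPXR cells plated 2,000 per well and preincubated 5hr; qHTS format with compounds delivered in DMSO.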
# [15] = molecular target: Nuclear receptor subfamily 1 group I member 2 (Homo sapiens) (UniProt O75469); assay: CYP3A4 induction through human pregnane X receptor (PXR) by small molecules, qHTS assay (AID 1346984); also: nearly all actives have a fitted effect of over 40% in size
# Procedure, shortened: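 Human PXR activation is tracked via CYP3A4 promoter-luciferase in DPX-2 (HepG2) cells. Compounds treat cells for 24hr at 37C, and luminescence is read after One-Glo.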
# [16] = molecular target: Nuclear receptor subfamily 1 group I member 2 (Homo sapiens) (UniProt O75469); assay: Human pregnane X receptor (PXR) activation by small molecules, qHTS assay (AID 1346985); also: nearly all actives have a fitted effect of over 40% in size
# Procedure, shortened: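 DPX-2 cells (HepG2 co-transfected with a PXR response element and a CYP3A4-promoter luciferase construct) were seeded at 2,000 per well, rested 5 hr at 37C, then exposed to DMSO-dissolved compounds for 24 hr. Activation was read as luciferase luminescence.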
# [17] = qHTS assay to identify small molecule antagonists of the estrogen receptor alpha (ER-alpha) signaling pathway using the BG1 cell line (AID 743080; calls by dose curve;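 also: BG1 cells stimulated with 17beta-estradiol alongside compound; nearly all actives have a fitted effect of over 25% in size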)
# Procedure, shortened: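 Luciferase inhibition measured with ONE-Glo after 30 min at RT in BG1Luc4E2 cells given test compounds and 17beta-estradiol for 21.5 h at 37 C; CellTiter-Fluor viability read in the same wells beforehand.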
SMILES,Potency [1],Potency [2],Potency [3],Potency [4],Potency [5],Potency [6],Potency [7],Potency [8],Potency (Aromatase (Homo sapiens)),Potency [9],Potency [10],Potency [11],Potency [12],Potency [13],max activation [14] [%],Potency [15],Potency [16],Potency [17]
O=C(O)CCC/C=C\C[C@@H]1[C@@H](/C=C/[C@@H](O)COc2cccc(Cl)c2)[C@H](O)C[C@@H]1O,inactive,inactive,inactive,inactive,inactive,inactive,inactive,inactive,inactive,inactive,inactive,inactive,inactive,inactive,-0.0632,inactive,inactive,–
CC[C@H](C)CCCCC(=O)N[C@@H](CCN)C(=O)N[C@H](C(=O)N[C@@H](CCN)C(=O)N[C@H]1CCNC(=O)[C@@H]([C@H](C)O)NC(=O)[C@H](CCN)NC(=O)[C@H](CCN)NC(=O)[C@H](CC(C)C)NC(=O)[C@@H](CC(C)C)NC(=O)[C@H](CCN)NC1=O)[C@@H](C)O (X2-[Dab]T[Dab][Dab][Dab][dL]L[Dab][Dab][dT]; lactam 4-C),inactive,inactive,inactive,inactive,inactive,inactive,inactive,inactive,inactive,inactive,inactive,inactive,inactive,inactive,-4.02,inactive,inactive,inactive
CCCCCCCCCCCCOCCCN,inactive,inactive,inactive,inactive,inactive,inactive,inactive,inactive,inactive,inactive,–,inactive,–,inactive,-3.73,inactive,inactive,–
CC(=O)N[C@@H]1C(O[C@H]2O[C@H](C(=O)O)C(O)[C@H](O)[C@H]2O)[C@H](O)[C@@H](CO)O[C@H]1O[C@@H]1C(C(=O)O)O[C@@H](O[C@H]2[C@H](O)[C@@H](CO)OC(O)[C@@H]2NC(C)=O)[C@H](O)[C@H]1O (some centres undefined),inactive,inactive,inactive,inactive,inactive,inactive,inactive,inactive,inactive,inactive,–,inactive,inactive,inactive,-1.09,inactive,inactive,inactive
O=C(O)CO.[NH2-].[NH2-].[Pt+2],inactive,inactive,inactive,inactive,inactive,inactive,inactive,inactive,inactive,inactive,–,inactive,inactive,inactive,-2.14,inactive,inactive,inactive
CCC(C)[C@@H](N)C(=O)O (some centres undefined),inactive,inactive,inactive,inactive,inactive,inactive,inactive,inactive,inactive,inactive,inactive,inactive,inactive,inactive,-2.74,inactive,inactive,inactive
NCc1ccccc1CC(=O)N[C@@H]1C(=O)N2C(C(=O)O)=C(CSc3nnnn3CC(=O)O)CS[C@H]12,inactive,inactive,inactive,inactive,inactive,inactive,inactive,inactive,inactive,inactive,–,inactive,inactive,inactive,-0.103,inactive,inactive,inactive
CC(C)(C)NCC(O)CSc1nc(-c2ccc(C(N)=O)s2)cs1 (centres undefined),inactive,inactive,inactive,inactive,inactive,inactive,inactive,inactive,inactive,inactive,–,inactive,inactive,inactive,-4.09,inactive,inactive,inactive
S=C=Nc1ccc(N=C=S)cc1,inactive,inactive,inactive,inactive,inactive,15.1 µM [inconclusive] (active),1.06 µM (active),inactive,inactive,inactive,inactive,inactive,inactive,inactive,-1.24,inactive,inactive,inactive
CCCc1ccc(C(=O)O)cc1,inactive,inactive,inactive,inactive,inactive,inactive,inactive,inactive,inactive,inactive,inactive,inactive,inactive,inactive,-2.43,inactive,inactive,inactive
NC(=O)OCC(O)COc1ccc(Cl)cc1 (centres undefined),inactive,inactive,inactive,inactive,inactive,inactive,inactive,inactive,inactive,inactive,inactive,inactive,inactive,inactive,0.928,inactive,inactive,inactive
O=C1c2ccccc2C(=O)C1c1ccc(Cl)cc1,inactive,inactive,inactive,inactive,inactive,inactive,inactive,–,inactive,inactive,–,inactive,inactive,inactive,-2.83,inactive,inactive,inactive
CO/N=C(\C(=O)N[C@@H]1C(=O)N2C(C(=O)O)=C(CSC(=O)c3ccco3)CS[C@H]12)c1csc(N)n1,inactive,inactive,inactive,inactive,inactive,inactive,inactive,inactive,inactive,inactive,inactive,inactive,inactive,inactive,-5.54,inactive,inactive,inactive
